About 83,000 compounds went through this panel and 20% of them were active in at least one assay; those are over-represented in the sample as a whole.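 A percent growth of 40 corresponds to 60% growth inhibition; 0 means no net growth; -100 means all cells died. Active threshold: below 10.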 The source made the active and inactive calls.
What follows are compounds tested on HL-60(TB) leukemia (assay: NCI-60 one-dose screen, 48 h (100 = growth as untreated, 0 = no growth, -100 = all killed)). Details: 10 µM unless noted.
In the case of CCN(Cc1ccc(Cl)c(Cl)c1)c1ccc2nc(N)nc(N)c2c1C, the growth is reported as -79.5% (active).
O=C(c1ccc(Cl)cc1)c1ccc(Cl)cc1 was tested, and the growth was 113% (inactive).
For CCSC(SCC)c1ccc(Cl)cc1, the growth was 116% (inactive).
COc1ccc(/C(C#N)=C/c2cc(OC)c(OC)c(OC)c2)cc1 was tested, and the growth was 14.8% (inactive).
With O=C(CCc1nnc(Cn2ccnc2)o1)c1nc2ccccc2[nH]1 the growth was 106% (inactive).
In the case of CN(C)CCCN=c1cc2c(=O)n(CCCN(C)C)c(=O)c3c(NCCCN(C)C)cc4c(O)n(CCCN(C)C)c(=O)c1c4c3-2, the growth is reported as 61.2% (inactive).
CC(=O)[C@@]12O[C@](C)(c3ccccc3)O[C@@H]1CC1C3CCC4=CC(=O)CC[C@]4(C)C3CC[C@@]12C (stereo not given in full) was tested, and the growth was 0.639% (active).
For COC(=O)C1=NNC(=S)N(c2cc(C)[nH]n2)C(=O)C1, the growth was 100% (inactive).
For O=C(c1nc2ccccc2[nH]1)C1[C@@H](c2cccc(O)c2)C2CC3CCCCC3N2[C@@]12C(=O)Nc1cc(Cl)ccc12 (stereo not given in full), the growth was 6.59% (active).
In the case of CNC(=O)c1cc(Oc2cccc3nc(Nc4ccc(Oc5ccccc5)cc4)ccc23)ccn1, the growth is reported as 87.1% (inactive).
Oc1ccc2cc(Br)ccc2c1-c1c(O)ccc2cc(Br)ccc12 was tested, and the growth was 81.2% (inactive).
With CC(C)CCSc1nc(NNC(N)=O)c(C#N)c(-c2ccccc2)n1 the growth was 99.8% (inactive).
For COc1cc(-c2nc3sccn3c2-c2ccnc(NCCNS(=O)(=O)c3ccccc3)n2)ccc1F, the growth was 60.2% (inactive).
In the case of COc1cc(C(=O)N(C(C)C)C2CCCCC2)cc(OC)c1OC, the growth is reported as 96.7% (inactive).
With Nc1cc(N)c2nc(-c3ccccc3)c(NCCc3ccc(Cl)c(Cl)c3)nc2c1 the growth was -10.5% (active).
COc1ccc(C2=Nc3c(N)ncnc3NC(c3cccc(Nc4ccnc5cc(C(F)(F)F)ccc45)c3)C2)cc1 (stereo not given) was tested, and the growth was 42.7% (inactive).
For C=C1C(=O)O[C@H]2[C@H]1CC/C(COC(=O)N[C@H](Cc1c[nH]c3ccccc13)C(=O)OC)=C\CC[C@@]1(C)O[C@@H]21, the growth was -58% (active).
For COc1ccc(-c2cscc2N)cc1, the growth was 18.7% [100 µM] (inactive).
With CCN1C(=O)N(CC)C2C1NN=c1s/c(=C\c3cnc(C)n3C)c(=O)n12 (stereo not given) the growth was -33.3% (active).
In the case of CC1=C(O)C(=O)C(c2c(C)cc(C)c(Br)c2C)=C(O)C1=O, the growth is reported as 53.4% (inactive).
For O=[N+]([O-])c1ccc(Oc2cccc(C(F)(F)F)c2)c([N+](=O)[O-])c1, the growth was 14.3% (inactive).
In the case of Cc1cc(C(=O)O)c(C)n1-c1cccc(C(=O)O)c1, the growth is reported as 56.2% (inactive).
In the case of CN(C)c1ccc2nc3ccc(=N)cc-3sc2c1, the growth is reported as -28.5% (active).
Cc1cc(C)c(S(=O)(=O)/N=c2/n(-c3ccccc3)nc3n2CCN3C2=NCCN2)c(C)c1 was tested, and the growth was 82.8% (inactive).
O=S(=O)(O)c1ccc(F)cc1 was tested, and the growth was 93.8% (inactive).
For Cc1cc(NCCCCNc2ccnc3cc(Cl)ccc23)nc(Nc2ccc(C(=O)N3CCCCC3)cc2)n1, the growth was -59.3% (active).
In the case of CCCCCCCCCC(C)NC(=O)CCl (stereo not given), the growth is reported as 92.3% (inactive).
In the case of c1ccc2c3c([nH]c2c1)C(c1ccc(C2NCCc4c2[nH]c2ccccc42)cc1)NCC3 (stereo not given), the growth is reported as -63.2% (active).
In the case of CCC1CCc2nc3sc(C(=O)Nc4ccccc4C)c(N)c3cc2C1 (stereo not given), the growth is reported as 2.97% (active).
Cc1ccc(C2=NNC(c3sc(Cl)nc3Cl)C2)cc1 (stereo not given) was tested, and the growth was 92.7% (inactive).
In the case of O=C1c2c(c3c4ccccc4n(CCCCCCN4CCOCC4)c3c3[nH]c4ccccc4c23)C(=O)N1O, the growth is reported as 77.7% (inactive).
In the case of Cc1[nH]c(N=Nc2ccccc2)nc1N=Nc1ccccc1, the growth is reported as 8.83% (active).
For COc1cc(-c2ccc(-[n+]3nc(-c4ccc([N+](=O)[O-])cc4)nn3-c3ccc([N+](=O)[O-])cc3)c(OC)c2)ccc1-[n+]1nc(-c2ccc([N+](=O)[O-])cc2)nn1-c1ccc([N+](=O)[O-])cc1, the growth was 14.2% (inactive).
With CCCCCCCC(C)NCCO (stereo not given) the growth was 101% (inactive).
CCCn1c(=O)c2c(nc(-c3cccc(OCCCCl)c3)n2C)n(CCC)c1=O was tested, and the growth was 107% (inactive).
In the case of CC(=O)c1c[nH]c2ccc(-c3ccnc(Nc4ccc(NC(=O)C5CCCC5)c(CN5CCOCC5)c4)n3)cc12, the growth is reported as -31.5% (active).
CCOc1ccccc1-c1cc(-c2cccs2)c(C#N)c(=O)[nH]1 was tested, and the growth was 78.9% (inactive).
Brc1ccc2c(c1)-c1ccccc1C1=NCCN12 was tested, and the growth was 18.2% (inactive).
COc1ccc(CNC(=O)c2c(C)n([O-])c3ccc(OC)cc3[n+]2=O)cc1 was tested, and the growth was 92.5% (inactive).
O=C(C1=Cc2cc3ccccc3n2Cc2cnnn21)c1ccc(O)cc1 was tested, and the growth was 41.7% (inactive).
